CHX counter: affects cycloheximide protein synthesis inhibition readout, counter-screen; AID 2314; 300,000 tested, 12% active; cell reporter, cycloheximide protein synthesis inhibition counterscreen; max response, %; in the data active = max response mostly above about 13%, no sharp cut-off; inactive = mostly below about 14%; also: read at 38.3 µM for the half of the compounds with a filed dose; 0% is about no effect
Shiga toxin inh: Shiga toxin inhibition; Vero cells, Shiga toxin protein synthesis inhibition reporter; inhibition, % at 38.7 µM; 290,000 tested, 9.2% active; AID 2315; in the data active = inhibition mostly above about 28%, no sharp cut-off; inactive = mostly below about 43%; also: 0% is about no effect
Marburg entry inh: blocks Marburg virus binding to or entry into cells | Marburg virus pseudotyped entry inhibition, cell reporter | Potency, µM (top dose mostly 37.8 µM), without a hit: top-dose activity change, negative = inhibition, hits mostly inhibitors | 300,000 tested, 1.8% active; calls by dose curve; tested in HEK293 cells; also: potency is read from the fitted curve at half-maximal effect; % is scaled to controls: 0 for no effect and ±100 for the full control effect
Lassa entry inh: blocks Lassa virus binding to or entry into cells | Lassa virus pseudotype entry inhibition, cell reporter | Potency, µM (doses to about 37.9 µM), without a hit: at the highest dose activity change, negative = inhibition, actives largely listed as inhibitors | 300,000 tested, 1.2% active | AID 540256; calls by dose curve; tested in HEK293 cells; also: potency is read from the fitted curve at half-maximal effect; % is scaled to controls: 0 for no effect and ±100 for the full control effect; nearly all actives have a fitted effect of over 50% in size
An asterisk follows results filed as active; ? = inconclusive; . = no result given; [ ] = another dose, or the depositor's remark. This is a sample that favours compounds with a hit; in the whole collection about 12% have one here.

SMILES	CHX counter	Shiga toxin inh	Marburg entry inh	Lassa entry inh
COc1ccc(CCNC(=O)C(=O)Nc2ccc3c(c2)OCO3)cc1OC	2	-4	?	-2%
Cc1nc2scc(-c3ccccc3)c2c(=O)o1	-6	-21	8%[46.1 µM]	-30%
Cc1nc2ccc(NC(=O)Cc3c(F)cccc3Cl)cc2s1	31*	53*	.	.
c1ccc(-n2ncc3c(NCc4cccnc4)ncnc32)cc1	20*	67	-11%	6%
O=c1[nH]c2ccc(Cl)cc2c(-c2ccccc2)c1N1CCN(CCO)CC1	-1	-29	10µM*	?
Cc1ccc(-n2ncc3c(N4CCCC4)ncnc32)c(C)c1	2	24	8%	1%
CN(C)CCCNc1oc(-c2ccc(Cl)cc2)nc1C#N	13	27	-3%	?
Cc1ccc(C(=O)Nc2nnc(Cc3ccccc3)s2)cc1	2	-3	.	.
C=CCn1c(SCc2ccc(C(=O)Nc3nccs3)cc2)nnc1-c1ccc(C)c(Cl)c1	-1	18	?	11µM*
O=C(Nc1ccc(N2CCCC2)cc1)c1cccc(Cl)c1	25*	52*	?	?
Cc1ccc(-c2nc(-c3cccnc3)no2)c(C)c1	36*	108*	?	-10%
Cc1ccc(-c2ccc(SCC(=O)Nc3nonc3C)nn2)cc1	27*	42*	?	-1%
Cc1ncn(-c2ccc(C(=O)Oc3ccccc3)cn2)n1	-3	-5	28%[46.1 µM]	2%
CC/C(=N\NC(=O)c1ccoc1C)c1ccc(C)o1	82*	149*	?	?
CCOC(=O)c1c(NC(=O)CCCOc2ccc(C(C)(C)C)cc2)sc2c1CCCC2	.	.	.	19%[46.1 µM]
Cc1noc(NS(=O)(=O)c2ccc(N/C=C\C(=O)c3ccc(Br)cc3)cc2)c1C	19*	58*	0%	6%
Cc1cc(C)c2c(c1)N[C@H](c1cccs1)[C@@H]1CCO[C@H]21	-4	-11	-14%[46.1 µM]	-4%[46.1 µM]
Cc1csc(NC(=O)c2nc3nc(C)cc(C)n3n2)n1	48*	49	?	?
COc1cc(C2C(C#N)=C(N)Oc3cc(N(C)C)ccc32)cc2c1OCO2 (stereo unspecified)	-3	-13	?	0.52µM*
CC(=O)Nc1cccc(NC(=O)Nc2ccc(F)cc2F)c1	10	31	9%[46.1 µM]	3%
CCOc1ccc(C)cc1-n1nc2ccccc2n1	20*	19	11%	16%
CCOC(=O)n1n[n+]([O-])c2ccccc21	-3	-9	32%	-10%
COc1ccc(-c2nnc(-c3ccc(Br)o3)o2)cc1OC	11*	35	21%	3%
C/C(=N\NC(=O)c1nn(C)cc1Br)c1cccc(NC(=O)C(C)(C)C)c1	32*	98*	-1%[46.1 µM]	-2%
C/C(=N\NC(=O)c1ccc2c(c1)OCO2)c1ccc(NS(C)(=O)=O)cc1	.	.	14%	-11%
SMILES	CHX counter	Shiga toxin inh	Marburg entry inh	Lassa entry inh
Fc1ccc(-c2nnc(SCc3cccnc3)o2)cc1	26*	66*	?	5%[46.1 µM]
CSCCC(=O)NC1CCCN(CCc2ccccc2)C1 (stereo unspecified)	-1	16	0%	3%
CCOC(=O)c1ccc(NC(=O)C2CCCO2)cc1 (stereo unspecified)	32*	55*	1%	23%
CCOc1ccc2[nH]c3ncccc3c(=O)c2c1	17	40*	?	?
COc1ccc(CNc2ncc(-c3ccc(F)cc3)n2C)c2ccccc12	-2	-3	?	-26%[46.1 µM]
O=C(Nc1ccccc1)c1cc(Cl)nc2ccccc12	-6	7	13%	9%
CCCc1cnc2c(c1SCc1cccc(F)c1)c(=O)n(C)c(=O)n2C	.	.	.	5%[46.1 µM]
O=C(NCCN1CCOCC1)c1cccn2c(=O)c3c4c(sc3nc12)CCCC4	-1	-5	.	.
CC(=O)Nc1ccccc1NS(=O)(=O)c1ccccc1NO	-1	3	.	.
Cn1nnnc1SCc1ccc(CSc2nnnn2C)cc1	-4	11	11%[46.1 µM]	1%[46.1 µM]
FC(F)C(F)(F)c1cc(-c2ccccc2)n[nH]1	20*	29	1%	27%
COc1ccc(CNC(=O)COc2ccc(Br)c(C)c2)cc1	4	-11	-14%[46.1 µM]	?
CCOc1ccc(N2C(=O)/C(=C/c3ccccc3)N=C2SC)cc1	14	41	.	.
CC(C)C(=O)Nc1ccc(NC(=O)c2ccccc2Cl)nc1	38*	71*	?	-7%
COc1cc2[nH]c(=O)n(CCC(=O)N3CCc4ccccc4C3)c(=O)c2cc1OC	7	-16	-5%	-3%
N#C[C@@H]1[C@@H]2C(=O)N(c3ccc4c(c3)OCCO4)C(=O)[C@@H]2C2c3ccccc3C=CN21 (stereo partly specified)	16	30*	.	.
COc1cc(Cl)ccc1OCc1cc(C(=O)N2C[C@@H]3CCC[C@H]2C3)no1	60*	145*	6%	-23%
COc1cccc(CC(=O)Nc2nc3ccccc3[nH]2)c1	24*	65	-27%[46.1 µM]	?
CC(C)CC(C(=O)NC(C)(C)C)N(Cc1ccccc1Cl)C(=O)c1snc(C(N)=O)c1N (stereo unspecified)	0	20	.	.
Cc1cccc(CCNC(=O)C2CCC(CNS(=O)(=O)c3ccccc3)CC2)c1 (stereo unspecified)	.	.	.	-7%[46.1 µM]
O=C(Nc1cccnc1Cl)c1cc2c(s1)-c1ccccc1OC2	26	27*	.	.
O=C(Nc1cccc([N+](=O)[O-])c1)c1ccc(CN2CCOCC2)cc1	39*	85*	-6%	?
Cc1cc(NC(=O)CSc2nc3cc(Cl)ccc3c(=O)n2C(C)C)no1	.	.	-13%	1%
NC(=O)c1c(NC(=O)CS(=O)(=O)c2ccc(Cl)cc2)sc2c1CCCC2	.	.	.	13%[46.1 µM]
Cc1ccc(NC(=O)CC(=O)c2ccccc2)cc1C	34*	101*	?	-10%
SMILES	CHX counter	Shiga toxin inh	Marburg entry inh	Lassa entry inh
CCOc1ccc(CCNC(=O)C2CCCN(S(=O)(=O)N3CC(C)CC(C)C3)C2)cc1OCC (stereo unspecified)	2	-4	?	25%[46.1 µM]
Cc1sc(N)nc1-c1ccc(Oc2ccccc2)cc1	19*	78	.	.
CC(/C=N/NC(=O)c1ccco1)=C\c1ccccc1	24*	89*	?	?
O=C(NC1CC1)c1cc(=O)c2ccccc2o1	-2	-16	7%[46.1 µM]	-2%
CCCOc1ccc(Cn2cnc3ccccc32)cc1	14*	2	?	-27%
CNc1c([N+](=O)[O-])cnn1-c1ccc(C)cc1	0	17	0%	4%
CCOc1ccc(OCc2ccc(C(=O)NCc3ccncc3)o2)cc1	17*	26	0%	22%
O=C(NCc1ccc(F)cc1)c1ccc(N2CCc3ccccc32)c([N+](=O)[O-])c1	8	-14	?	18µM*
c1ccc(-c2nnsc2-c2nc3ccccc3[nH]2)cc1	23*	43*	-25%[46.1 µM]	0%
Cn1cc(C(=O)c2cccc(Cl)c2)cc1C#N	4	-11	-4%[46.1 µM]	11%[46.1 µM]
O=C(Nc1ccccc1O)c1cccc(NC(=O)c2ccco2)c1	-1	-3	.	.
C=CC(=O)N1C/C(=C/c2ccc(Cl)cc2)C(=O)/C(=C\c2ccc(Cl)cc2)C1	.	.	?	2.2µM*
COc1ccccc1NC(=O)COc1ccccc1	17*	35	3%	?

Bioassay records: PubChem BioAssay, National Center for Advancing Translational Sciences (NCATS)
